Assays:
Test in all cases: DAPPL (digital affinity profiling via proximity ligation, sequencing); 10 mM Tris-HCl pH 7.5, 50 mM NaCl, 1 mM DTT, 4% glycerol, room temperature, 30 min; GST-TFs on glutathione beads, 16-mer random dsDNA library, 0.1% formaldehyde crosslink after washing; high values mean tight binding
FLI1 = target: T1, FLI1 (Homo sapiens, UniProt Q01543 1-452); conditions: protein: recombinant; tags: N-terminal GST; dsDNA, one strand shown
T1 sequence: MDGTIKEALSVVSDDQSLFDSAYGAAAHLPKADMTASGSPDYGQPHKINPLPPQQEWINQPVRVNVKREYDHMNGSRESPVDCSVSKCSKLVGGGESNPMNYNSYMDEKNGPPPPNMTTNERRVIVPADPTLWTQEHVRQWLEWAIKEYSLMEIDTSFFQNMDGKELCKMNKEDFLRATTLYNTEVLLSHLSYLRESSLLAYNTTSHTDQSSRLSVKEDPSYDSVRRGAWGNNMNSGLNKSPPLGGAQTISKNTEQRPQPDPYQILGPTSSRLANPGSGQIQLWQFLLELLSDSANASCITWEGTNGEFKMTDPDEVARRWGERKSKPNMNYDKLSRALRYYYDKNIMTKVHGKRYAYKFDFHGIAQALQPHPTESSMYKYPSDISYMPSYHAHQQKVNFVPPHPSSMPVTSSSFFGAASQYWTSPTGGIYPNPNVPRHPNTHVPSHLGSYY
Summary of the method: (§1)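 GST fusions of human transcription factors were expressed in yeast and captured with glutathione beads. Once given DNA barcodes and pooled alongside a tag-only sample, they were incubated for 30 min at room temperature with 200 nmole of a random double-stranded 16-mer DNA library in Tris/NaCl/DTT/glycerol buffer, then washed, crosslinked (0.1% formaldehyde), proximity-ligated, PCR-amplified and sequenced on an Illumina NextSeq500. The binding signal of each hexamer is its read frequency for a factor divided by its frequency for the tag-only sample.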

ELK1 = target: T2, ELK1 (Homo sapiens, UniProt P19419 1-428); conditions: protein: recombinant; tags: N-terminal GST; dsDNA, one strand shown
T2 sequence: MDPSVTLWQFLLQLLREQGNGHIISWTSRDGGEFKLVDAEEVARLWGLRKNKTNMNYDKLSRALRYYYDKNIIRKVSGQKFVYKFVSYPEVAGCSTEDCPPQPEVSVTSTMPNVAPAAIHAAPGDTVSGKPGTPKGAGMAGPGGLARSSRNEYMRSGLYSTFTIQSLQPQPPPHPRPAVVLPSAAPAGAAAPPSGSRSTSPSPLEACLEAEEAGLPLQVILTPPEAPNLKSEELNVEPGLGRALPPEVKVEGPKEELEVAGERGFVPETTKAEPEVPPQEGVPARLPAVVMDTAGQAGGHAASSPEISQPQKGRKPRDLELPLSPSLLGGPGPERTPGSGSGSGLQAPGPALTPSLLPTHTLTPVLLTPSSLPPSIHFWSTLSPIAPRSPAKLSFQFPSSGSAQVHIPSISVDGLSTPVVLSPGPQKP
Summary of the method: as §1

GABPA = target: T3, GABPA (Homo sapiens, UniProt Q06546 1-454); conditions: protein: recombinant; tags: N-terminal GST; dsDNA, one strand shown
T3 sequence: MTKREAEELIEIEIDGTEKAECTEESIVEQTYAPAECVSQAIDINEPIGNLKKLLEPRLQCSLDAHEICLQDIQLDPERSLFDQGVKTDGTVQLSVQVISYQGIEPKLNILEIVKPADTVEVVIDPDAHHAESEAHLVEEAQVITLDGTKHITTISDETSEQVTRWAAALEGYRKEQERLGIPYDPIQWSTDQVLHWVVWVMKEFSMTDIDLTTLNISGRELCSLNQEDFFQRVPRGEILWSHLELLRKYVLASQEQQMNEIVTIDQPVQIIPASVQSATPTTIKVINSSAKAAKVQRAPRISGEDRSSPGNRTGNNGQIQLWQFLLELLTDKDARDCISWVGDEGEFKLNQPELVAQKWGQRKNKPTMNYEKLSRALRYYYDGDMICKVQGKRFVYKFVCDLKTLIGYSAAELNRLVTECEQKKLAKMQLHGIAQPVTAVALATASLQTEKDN
Summary of the method: as §1

ERG = target: T4, ERG (Homo sapiens, UniProt P11308 1-479); conditions: protein: recombinant; tags: N-terminal GST; dsDNA, one strand shown
T4 sequence: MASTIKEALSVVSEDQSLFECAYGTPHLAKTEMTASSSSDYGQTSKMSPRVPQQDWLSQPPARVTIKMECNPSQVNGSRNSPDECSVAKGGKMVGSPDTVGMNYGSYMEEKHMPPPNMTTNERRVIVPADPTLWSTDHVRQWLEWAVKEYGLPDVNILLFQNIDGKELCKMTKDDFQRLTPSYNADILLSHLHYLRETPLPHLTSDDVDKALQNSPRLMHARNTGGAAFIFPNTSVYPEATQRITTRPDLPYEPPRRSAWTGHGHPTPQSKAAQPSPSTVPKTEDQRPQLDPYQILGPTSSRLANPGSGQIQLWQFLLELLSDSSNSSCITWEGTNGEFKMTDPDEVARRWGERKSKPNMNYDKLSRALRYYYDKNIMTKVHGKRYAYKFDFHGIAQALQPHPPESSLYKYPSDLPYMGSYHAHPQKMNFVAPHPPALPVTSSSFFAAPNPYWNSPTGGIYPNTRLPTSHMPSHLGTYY
Summary of the method: as §1

ELF1 = ELF1 (Homo sapiens, UniProt P32519 1-619); conditions: protein: recombinant; tags: N-terminal GST; dsDNA, one strand shown
ELF1, sequence (P32519 whole entry): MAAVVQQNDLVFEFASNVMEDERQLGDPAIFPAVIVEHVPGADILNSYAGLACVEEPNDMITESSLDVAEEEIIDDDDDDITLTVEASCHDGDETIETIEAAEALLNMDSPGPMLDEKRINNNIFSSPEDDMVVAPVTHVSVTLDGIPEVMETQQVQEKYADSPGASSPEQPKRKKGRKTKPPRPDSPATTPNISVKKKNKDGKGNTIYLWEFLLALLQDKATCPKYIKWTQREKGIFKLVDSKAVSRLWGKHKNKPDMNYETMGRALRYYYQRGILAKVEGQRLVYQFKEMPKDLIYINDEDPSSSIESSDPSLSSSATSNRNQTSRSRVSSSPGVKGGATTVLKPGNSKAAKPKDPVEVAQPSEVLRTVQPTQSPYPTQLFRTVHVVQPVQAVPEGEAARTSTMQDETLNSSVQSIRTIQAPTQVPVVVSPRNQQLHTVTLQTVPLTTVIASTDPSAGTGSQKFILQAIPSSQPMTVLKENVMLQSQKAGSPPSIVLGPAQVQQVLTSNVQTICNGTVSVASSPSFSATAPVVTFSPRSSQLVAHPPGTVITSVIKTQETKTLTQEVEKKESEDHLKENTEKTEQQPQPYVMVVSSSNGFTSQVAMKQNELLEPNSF
Summary of the method: as §1

EHF = target: T5, EHF (Homo sapiens, UniProt Q9NZC4 1-300); conditions: protein: recombinant; tags: N-terminal GST; dsDNA, one strand shown
T5 sequence: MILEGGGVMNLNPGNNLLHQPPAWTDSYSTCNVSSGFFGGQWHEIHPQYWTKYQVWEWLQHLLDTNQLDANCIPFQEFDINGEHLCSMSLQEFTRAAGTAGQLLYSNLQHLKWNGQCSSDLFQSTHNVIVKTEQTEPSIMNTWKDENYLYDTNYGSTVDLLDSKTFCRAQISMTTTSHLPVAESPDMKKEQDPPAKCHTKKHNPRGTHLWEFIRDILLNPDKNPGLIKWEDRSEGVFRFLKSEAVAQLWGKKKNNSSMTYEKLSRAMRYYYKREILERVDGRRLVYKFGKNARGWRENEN
Summary of the method: as §1

SPI1 = SPI1 (Homo sapiens, UniProt P17947 1-270); conditions: protein: recombinant; tags: N-terminal GST; dsDNA, one strand shown
Summary of the method: as §1

SPIB = SPIB (Homo sapiens, UniProt Q01892 1-262); conditions: protein: recombinant; tags: N-terminal GST; dsDNA, one strand shown
SPIB, sequence (Q01892 whole entry): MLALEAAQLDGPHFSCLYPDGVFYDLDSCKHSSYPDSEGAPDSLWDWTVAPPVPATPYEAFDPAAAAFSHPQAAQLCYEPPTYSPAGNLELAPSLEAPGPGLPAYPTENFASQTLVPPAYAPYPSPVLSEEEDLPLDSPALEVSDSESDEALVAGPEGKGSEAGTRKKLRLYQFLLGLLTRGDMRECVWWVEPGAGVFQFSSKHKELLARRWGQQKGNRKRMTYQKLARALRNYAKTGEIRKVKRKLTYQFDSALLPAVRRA
Summary of the method: as §1

ELK3 = target: T6, ELK3 (Homo sapiens, UniProt P41970 1-407); conditions: protein: recombinant; tags: N-terminal GST; dsDNA, one strand shown
T6 sequence: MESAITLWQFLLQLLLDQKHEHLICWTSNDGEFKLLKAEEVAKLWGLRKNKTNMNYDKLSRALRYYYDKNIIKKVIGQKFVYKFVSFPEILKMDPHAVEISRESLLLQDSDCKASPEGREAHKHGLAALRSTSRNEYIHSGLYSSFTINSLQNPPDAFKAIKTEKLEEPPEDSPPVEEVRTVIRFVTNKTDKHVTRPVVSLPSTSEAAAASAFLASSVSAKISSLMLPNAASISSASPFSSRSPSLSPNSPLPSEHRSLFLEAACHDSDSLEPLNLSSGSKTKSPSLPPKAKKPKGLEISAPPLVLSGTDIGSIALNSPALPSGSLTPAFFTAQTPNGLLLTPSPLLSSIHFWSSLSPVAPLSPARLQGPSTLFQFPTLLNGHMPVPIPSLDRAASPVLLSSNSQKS
Summary of the method: as §1

FEV = target: T7, FEV (Homo sapiens, UniProt Q99581 1-238); conditions: protein: recombinant; tags: N-terminal GST; dsDNA, one strand shown
T7 sequence: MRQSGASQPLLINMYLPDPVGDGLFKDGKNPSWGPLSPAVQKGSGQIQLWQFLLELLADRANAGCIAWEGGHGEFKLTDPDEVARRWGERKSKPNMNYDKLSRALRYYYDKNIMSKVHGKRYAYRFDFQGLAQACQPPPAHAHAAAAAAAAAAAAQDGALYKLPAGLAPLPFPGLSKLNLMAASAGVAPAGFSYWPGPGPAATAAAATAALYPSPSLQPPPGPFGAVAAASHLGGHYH
Summary of the method: as §1

ETV5 = ETV5 (Homo sapiens, UniProt P41161 1-510); conditions: protein: recombinant; tags: N-terminal GST; dsDNA, one strand shown
ETV5, sequence (P41161 whole entry): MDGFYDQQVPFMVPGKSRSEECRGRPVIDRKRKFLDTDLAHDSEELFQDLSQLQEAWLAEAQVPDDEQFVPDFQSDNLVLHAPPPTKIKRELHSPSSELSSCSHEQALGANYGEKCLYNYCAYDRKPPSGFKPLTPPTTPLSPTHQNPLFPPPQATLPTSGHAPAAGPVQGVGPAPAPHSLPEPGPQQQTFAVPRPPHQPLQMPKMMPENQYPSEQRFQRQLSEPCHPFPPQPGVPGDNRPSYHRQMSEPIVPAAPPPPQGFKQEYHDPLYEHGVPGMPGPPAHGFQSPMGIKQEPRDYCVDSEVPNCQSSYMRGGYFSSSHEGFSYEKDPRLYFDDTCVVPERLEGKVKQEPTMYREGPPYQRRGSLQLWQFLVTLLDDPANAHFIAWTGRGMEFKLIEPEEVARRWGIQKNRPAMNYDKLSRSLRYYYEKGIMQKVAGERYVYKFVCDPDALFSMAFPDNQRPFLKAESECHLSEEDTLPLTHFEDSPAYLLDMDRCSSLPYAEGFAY
Summary of the method: as §1

HSF1 = HSF1 (Homo sapiens, UniProt Q00613 1-529); conditions: protein: recombinant; tags: N-terminal GST; chain copies: 3; dsDNA, one strand shown
HSF1, sequence (Q00613 whole entry): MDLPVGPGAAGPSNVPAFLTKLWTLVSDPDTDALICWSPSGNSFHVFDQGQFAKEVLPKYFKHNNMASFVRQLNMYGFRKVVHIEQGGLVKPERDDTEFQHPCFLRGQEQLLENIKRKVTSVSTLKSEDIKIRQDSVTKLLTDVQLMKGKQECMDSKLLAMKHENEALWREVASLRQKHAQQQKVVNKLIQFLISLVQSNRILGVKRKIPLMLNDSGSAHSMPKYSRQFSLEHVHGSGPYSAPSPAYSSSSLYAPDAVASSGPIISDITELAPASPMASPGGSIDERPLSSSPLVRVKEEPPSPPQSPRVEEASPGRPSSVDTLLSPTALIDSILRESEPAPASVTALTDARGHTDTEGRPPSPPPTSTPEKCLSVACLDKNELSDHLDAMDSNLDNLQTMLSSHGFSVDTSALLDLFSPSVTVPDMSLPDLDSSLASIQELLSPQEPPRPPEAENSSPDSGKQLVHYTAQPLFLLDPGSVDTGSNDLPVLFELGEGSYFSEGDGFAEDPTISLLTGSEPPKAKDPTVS
Summary of the method: as §1

SPIC = target: T8, SPIC (Homo sapiens, UniProt Q8N5J4 1-248); conditions: protein: recombinant; tags: N-terminal GST; dsDNA, one strand shown
T8 sequence: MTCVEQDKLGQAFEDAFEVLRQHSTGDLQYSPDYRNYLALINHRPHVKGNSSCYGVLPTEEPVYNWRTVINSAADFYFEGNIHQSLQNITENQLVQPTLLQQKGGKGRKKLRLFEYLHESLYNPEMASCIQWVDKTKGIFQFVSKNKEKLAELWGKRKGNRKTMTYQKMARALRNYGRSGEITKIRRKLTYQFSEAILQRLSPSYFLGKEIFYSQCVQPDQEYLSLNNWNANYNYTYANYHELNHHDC
Summary of the method: as §1

ELF4 = ELF4 (Homo sapiens, UniProt Q99607 1-663); conditions: protein: recombinant; tags: N-terminal GST; dsDNA, one strand shown
ELF4, sequence (Q99607 whole entry): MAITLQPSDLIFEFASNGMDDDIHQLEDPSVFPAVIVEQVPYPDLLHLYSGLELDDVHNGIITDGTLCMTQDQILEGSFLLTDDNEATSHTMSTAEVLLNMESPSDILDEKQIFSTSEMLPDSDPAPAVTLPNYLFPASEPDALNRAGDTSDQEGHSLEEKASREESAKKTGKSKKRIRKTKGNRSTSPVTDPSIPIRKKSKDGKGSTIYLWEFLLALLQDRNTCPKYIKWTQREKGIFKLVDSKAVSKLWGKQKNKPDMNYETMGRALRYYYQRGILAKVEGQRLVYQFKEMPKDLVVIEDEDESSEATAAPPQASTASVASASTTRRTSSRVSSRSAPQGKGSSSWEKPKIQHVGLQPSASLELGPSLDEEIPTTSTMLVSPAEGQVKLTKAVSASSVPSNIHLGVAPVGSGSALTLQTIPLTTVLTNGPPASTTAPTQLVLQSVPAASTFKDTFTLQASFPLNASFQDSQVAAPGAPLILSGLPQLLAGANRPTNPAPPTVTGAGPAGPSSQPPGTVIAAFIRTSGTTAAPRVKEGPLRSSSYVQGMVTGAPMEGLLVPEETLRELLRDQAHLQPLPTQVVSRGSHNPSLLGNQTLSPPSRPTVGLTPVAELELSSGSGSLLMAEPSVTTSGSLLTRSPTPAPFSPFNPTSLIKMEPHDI
Summary of the method: as §1

ELK4 = target: T9, ELK4 (Homo sapiens, UniProt P28324-2 1-405); conditions: protein: recombinant; tags: N-terminal GST; dsDNA, one strand shown
T9 sequence: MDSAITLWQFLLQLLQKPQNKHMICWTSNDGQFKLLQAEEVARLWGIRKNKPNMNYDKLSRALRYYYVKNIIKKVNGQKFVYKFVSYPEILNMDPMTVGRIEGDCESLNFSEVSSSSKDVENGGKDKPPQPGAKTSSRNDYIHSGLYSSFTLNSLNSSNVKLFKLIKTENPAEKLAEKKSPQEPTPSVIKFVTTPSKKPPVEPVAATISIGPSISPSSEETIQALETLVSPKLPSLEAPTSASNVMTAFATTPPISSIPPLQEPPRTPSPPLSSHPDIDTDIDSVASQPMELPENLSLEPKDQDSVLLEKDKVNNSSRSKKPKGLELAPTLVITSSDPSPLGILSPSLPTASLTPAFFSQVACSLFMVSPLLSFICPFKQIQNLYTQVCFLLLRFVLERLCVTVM
Summary of the method: as §1

ETV2 = target: T10, ETV2 (Homo sapiens, UniProt O00321 1-342); conditions: protein: recombinant; tags: N-terminal GST; dsDNA, one strand shown
T10 sequence: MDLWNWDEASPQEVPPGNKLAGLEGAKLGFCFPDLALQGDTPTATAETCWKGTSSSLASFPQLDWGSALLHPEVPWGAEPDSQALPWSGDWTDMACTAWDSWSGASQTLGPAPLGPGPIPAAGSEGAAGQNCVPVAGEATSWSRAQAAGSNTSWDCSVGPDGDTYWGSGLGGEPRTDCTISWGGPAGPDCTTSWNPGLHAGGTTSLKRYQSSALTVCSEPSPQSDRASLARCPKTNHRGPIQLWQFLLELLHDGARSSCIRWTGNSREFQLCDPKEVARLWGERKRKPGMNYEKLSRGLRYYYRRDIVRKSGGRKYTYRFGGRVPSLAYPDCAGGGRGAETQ
Summary of the method: as §1

ELF3 = target: T11, ELF3 (Homo sapiens, UniProt P78545 1-371); conditions: protein: recombinant; tags: N-terminal GST; dsDNA, one strand shown
T11 sequence: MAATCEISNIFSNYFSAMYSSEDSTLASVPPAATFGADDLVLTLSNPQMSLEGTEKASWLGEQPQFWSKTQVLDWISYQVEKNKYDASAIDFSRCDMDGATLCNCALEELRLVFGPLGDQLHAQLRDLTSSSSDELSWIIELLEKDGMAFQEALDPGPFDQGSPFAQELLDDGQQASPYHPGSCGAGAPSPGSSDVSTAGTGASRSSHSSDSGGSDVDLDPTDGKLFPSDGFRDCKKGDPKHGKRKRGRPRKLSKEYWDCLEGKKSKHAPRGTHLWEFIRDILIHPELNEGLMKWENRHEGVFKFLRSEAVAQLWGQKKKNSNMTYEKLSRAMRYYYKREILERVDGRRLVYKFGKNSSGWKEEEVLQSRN
Summary of the method: as §1

CRX = CRX (Homo sapiens, UniProt O43186 1-299); conditions: protein: recombinant; tags: N-terminal GST; dsDNA, one strand shown
CRX, sequence (O43186 whole entry): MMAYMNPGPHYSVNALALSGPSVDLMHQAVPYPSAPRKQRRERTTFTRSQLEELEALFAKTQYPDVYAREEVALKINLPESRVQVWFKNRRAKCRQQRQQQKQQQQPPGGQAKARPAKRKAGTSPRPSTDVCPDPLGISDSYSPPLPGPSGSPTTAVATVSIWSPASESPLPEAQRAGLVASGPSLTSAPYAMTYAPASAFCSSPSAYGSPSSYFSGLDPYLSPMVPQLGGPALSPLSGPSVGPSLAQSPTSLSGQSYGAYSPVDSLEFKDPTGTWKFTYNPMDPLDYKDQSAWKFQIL
Summary of the method: as §1

ETV1 = ETV1 (Homo sapiens, UniProt P50549 1-477); conditions: protein: recombinant; tags: N-terminal GST; dsDNA, one strand shown
ETV1, sequence (P50549 whole entry): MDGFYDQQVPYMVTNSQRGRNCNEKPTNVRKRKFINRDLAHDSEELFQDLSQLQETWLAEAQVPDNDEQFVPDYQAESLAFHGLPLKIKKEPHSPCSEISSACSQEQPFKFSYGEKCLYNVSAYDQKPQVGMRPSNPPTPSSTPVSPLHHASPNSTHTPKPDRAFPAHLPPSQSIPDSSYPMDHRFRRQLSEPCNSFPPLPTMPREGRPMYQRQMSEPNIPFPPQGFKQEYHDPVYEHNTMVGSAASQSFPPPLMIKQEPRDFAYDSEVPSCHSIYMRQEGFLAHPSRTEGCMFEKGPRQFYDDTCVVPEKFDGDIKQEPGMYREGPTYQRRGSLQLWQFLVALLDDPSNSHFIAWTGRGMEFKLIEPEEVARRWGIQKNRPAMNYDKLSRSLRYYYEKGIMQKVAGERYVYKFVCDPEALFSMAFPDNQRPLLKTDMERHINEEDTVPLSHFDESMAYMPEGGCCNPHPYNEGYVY
Summary of the method: as §1

CGTCTC
binding signal (FLI1): 1.41 fold enrichment (6-mer frequency, TF over GST control) | binding signal (ELK1): 1.36 fold enrichment (6-mer frequency, TF over GST control) | binding signal (GABPA): 1.49 fold enrichment (6-mer frequency, TF over GST control) | binding signal (ERG): 1.31 fold enrichment (6-mer frequency, TF over GST control) | binding signal (ELF1): 1.53 fold enrichment (6-mer frequency, TF over GST control) | binding signal (EHF): 1.41 fold enrichment (6-mer frequency, TF over GST control) | binding signal (SPI1): 1.36 fold enrichment (6-mer frequency, TF over GST control) | binding signal (SPIB): 1.61 fold enrichment (6-mer frequency, TF over GST control) | binding signal (ELK3): 1.63 fold enrichment (6-mer frequency, TF over GST control) | binding signal (FEV): 1.46 fold enrichment (6-mer frequency, TF over GST control) | binding signal (ETV5): 1.46 fold enrichment (6-mer frequency, TF over GST control) | binding signal (HSF1): 1.42 fold enrichment (6-mer frequency, TF over GST control) | binding signal (SPIC): 1.47 fold enrichment (6-mer frequency, TF over GST control) | binding signal (ELF4): 1.55 fold enrichment (6-mer frequency, TF over GST control) | binding signal (ELK4): 1.49 fold enrichment (6-mer frequency, TF over GST control) | binding signal (ETV2): 1.27 fold enrichment (6-mer frequency, TF over GST control) | binding signal (ELF3): 1.46 fold enrichment (6-mer frequency, TF over GST control) | binding signal (CRX): 1.18 fold enrichment (6-mer frequency, TF over GST control) | binding signal (ETV1): 1.43 fold enrichment (6-mer frequency, TF over GST control)

— article PMC7862700, “An all-to-all approach to the identification of sequence-specific readers for epigenetic DNA modifications on cytosine”
